Our source for the Potency values is PubChem BioAssay AID2613 (National Center for Advancing Translational Sciences (NCATS), 2010).

Structures are written as SMILES. Inconclusive results are not listed. A call without a number means that no potency is given here. Activity calls are given as the source filed them. The call rests on the fitted dose curve; in most records, active means well fitted inhibition curve with a large enough effect; inconclusive means small, poorly fitted or top-dose-only effect; inactive means flat fitted curve, though single readings scatter.

Sequence of Lysosomal acid glucosylceramidase (Homo sapiens) (P04062 whole entry N409S): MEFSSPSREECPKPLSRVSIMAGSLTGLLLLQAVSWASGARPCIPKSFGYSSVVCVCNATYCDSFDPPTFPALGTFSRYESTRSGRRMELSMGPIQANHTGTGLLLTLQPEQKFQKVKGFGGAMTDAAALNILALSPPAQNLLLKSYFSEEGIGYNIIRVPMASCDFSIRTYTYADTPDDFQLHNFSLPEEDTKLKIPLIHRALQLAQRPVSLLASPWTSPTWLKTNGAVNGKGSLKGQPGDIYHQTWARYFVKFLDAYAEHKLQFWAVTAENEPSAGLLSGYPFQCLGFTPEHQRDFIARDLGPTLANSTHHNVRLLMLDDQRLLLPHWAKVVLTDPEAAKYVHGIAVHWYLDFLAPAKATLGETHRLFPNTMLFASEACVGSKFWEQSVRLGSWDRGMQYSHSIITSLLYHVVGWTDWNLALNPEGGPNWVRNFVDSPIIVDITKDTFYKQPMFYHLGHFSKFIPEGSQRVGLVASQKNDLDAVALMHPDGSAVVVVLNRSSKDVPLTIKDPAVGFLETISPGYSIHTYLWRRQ

The assay has as its target Lysosomal acid glucosylceramidase (Homo sapiens) (UniProt P04062). The assay is described as follows: qHTS Assay for Inhibitors and Activators of N370S glucocerebrosidase as a Potential Chaperone Treatment of Gaucher Disease: Activity in N370S Spleen Homogenate Using a Red Fluorescent Substrate. Particulars: red fluorogenic substrate; series mostly up to 49.6 µM. From the text:
NIH Chemical Genomics Center [NCGC]
NIH Molecular Libraries Probe Production Centers Network [MLPCN]
Assay Submitter (PI): Wei Zheng
Glucocerebrosidase (GC) catalyzes the hydrolysis of beta-glucocerebroside to glucose and ceramide in lysosomes. Mutations in the glucocerebrosidase gene result in Gaucher disease, an autosomal recessive lysosomal storage disorder. Many of the mutations encountered in patients with Gaucher disease are missense alterations that may cause misfolding, decreased stability and/or mistrafficking of this lysosomal protein. […] These inhibitors include iminosugar analogs and three non-iminosugar inhibitors identified from a previous HTS of 62,000 compounds with the wild type recombinant enzyme. However, the enhancement of enzyme activity by the chaperone action of an enzyme inhibitor must be balanced against the direct inhibition of the enzyme. An enzyme activator could also function as a chaperone by binding to the enzyme and helping to correct its misfolding and mistrafficking. While activators for GC have not yet been identified, they may have better therapeutic potential than inhibitors. Therefore the discovery and development of chemical activators may provide a new strategy for the chaperone therapy.
We have optimized a new assay using N370S mutant GC derived from the spleen of a Gaucher patient. […] In addition, the MLPCN compound library has expanded, which increases the chance of finding new and better probes.
This confirmation assay tests for compound activity in spleen homogenate from a patient homozygous for the N370S mutation using an alternate resorufin-based substrate.
NCGC Assay Protocol Summary:
This is a fluorogenic enzyme assay with resorufin-beta-D-glucopyranoside as the substrate and mutant N370S glucocerebrosidase from human spleen homogenate as the enzyme preparation. Upon the hydrolysis of this fluorogenic substrate, the resulting product, […] which can be detected by a standard fluorescence plate reader. Data were normalized to the controls for basal activity (without enzyme) and 100% activity (with enzyme). The AC50 values were determined from concentration-response data modeled with the standard Hill equation.
Assay buffer: 50 mM citric acid (titrated with potassium phosphate to pH 5.0), 100 mM potassium chloride, 10 mM sodium chloride, 1 mM magnesium chloride, 0.01% Tween-20.
1536-well assay protocol:
(1) Add 2 ul/well of spleen homogenate (27 ug final)
(2) Add 23 nL compounds in DMSO solution. The final titration was 0.5 nM to 58 uM.
(3) Add 2 ul of substrate (1 mM final)
(4) Incubate at 37C for 40 min.
(5) Add 2 ul stop solution (1M NaOH and 1M Glycine mixture, pH 10)
(6) Detect the assay plate in a ViewLux plate reader (PerkinElmer) with Ex=365 nm and Em=440nm.
Keywords: Glucocerebrosidase, beta-glucosidase, Gaucher Disease, pharmacological chaperone, chaperone therapy, high throughput screening, glucocerebrosidase inhibitor, MLSMR, MLSCN, NIH Roadmap, qHTS and NCGC
For orientation: qHTS replaces the single test concentration by a dilution series.
Regarding `OCCNc1nc(Nc2ccc(Cl)cc2)nc(N2CCCC2)n1`, the Potency is 35.5 µM (active).
For `Cc1cc(N2CCCCC2)nc2ccc(NC(=O)C3CCC(C)CC3)cc12` (centres undefined) the value was 17.8 µM (active); for `CSc1ccc(NC(=O)Nc2cc(C)ccn2)cc1`, “inactive”.
For `O=C(Nc1cnn(Cc2ccc(F)cc2)c1)c1cnn2c(C(F)F)cc(-c3ccccc3)nc12` the value was “inactive”; for `CCN(CC)c1cc(C)c2cc(NC(=O)C3CCC(C)CC3)ccc2n1` (centres undefined), 28.2 µM (active).
For `Cc1ccc(S(=O)(=O)Nc2ccc(C(=O)NCc3ccccc3)cc2)cc1` the value was “inactive”.
For the compound `N=c1c2c(-c3ccccc3)c(-c3ccccc3)n(Cc3ccco3)c2ncn1CCCn1ccnc1`, the Potency was 7.94 µM (active).
Regarding `Cc1cc(N2CCOCC2)nc2ccc(NC(=O)C3CCC(C)CC3)cc12` (centres undefined), the Potency is 3.16 µM (active).
For `CCOc1ccc(N(CC(=O)NC2CCCCCC2)S(=O)(=O)c2c(C)[nH]c(=O)[nH]c2=O)cc1` the value was 2.82 µM (active); for `O=C(NCc1ccccc1)c1ccc(NS(=O)(=O)c2ccccc2)cc1`, “inactive”; for `O=S(=O)(c1ccc(Cl)cc1)N1CCN(c2nc(-c3cccs3)nc3ccccc23)CC1`, 0.891 µM (active).
`Oc1ccccc1Nc1nc(NCC2CCCO2)c2ccccc2n1` (centres undefined): the Potency entry was “inactive”.
For `COC(=O)c1ccccc1NC(=O)c1ccc2c(c1)C(=O)N(Cc1ccccc1)C2=O` the value was “inactive”; for `Nc1nc(-c2ccccc2)c(N=Nc2ccc(Cl)cc2)s1`, “inactive”; for `CC1(C)CC(=O)C2=C(C1)c1c(ccc3ccccc13)NC2c1ccc(Br)o1` (centres undefined), “inactive”.
For `Cc1cc(C)cc(N(CC(=O)NC2CCC(C)CC2)S(=O)(=O)c2c(C)[nH]c(=O)[nH]c2=O)c1` (centres undefined) the value was 0.562 µM (active); for `Cc1cc(N2CCOCC2)nc2ccc(NC(=O)CCC(=O)NC3CCCCC3)cc12`, “inactive”; for `N#Cc1ccccc1Sc1ccccc1C(=O)OCC(=O)NC12CC3CC(CC(C3)C1)C2`, “inactive”.
For `c1ccc2c(NCC3CCCO3)nc(N3CCOCC3)nc2c1` (centres undefined) the value was “inactive”; for `CCCC1CCC(C(=O)Nc2ccc3nc(N4CCOCC4)cc(C)c3c2)CC1` (centres undefined), 0.562 µM (active); for `O=C(/C=C/c1ccc(O)cc1)c1ccc(O)cc1O`, 4.47 µM (active).
`CCCCNC(=O)c1ccc(NS(=O)(=O)c2ccccc2)cc1`: the Potency entry was “inactive”.
`O=C(Nc1nccs1)c1ccc(NS(=O)(=O)c2ccc(Cl)cc2)cc1`: the Potency result was “inactive”.
Next, `S=C(NCCCc1cnc[nH]1)NCCCN(Cc1ccc(Cl)c(Cl)c1)c1ccc(Br)cn1`: 2.24 µM (active).
